From PubChem BioAssay (NCATS)
Records with an inconclusive call do not appear. Values without a mark were called inactive. The source made the active and inactive calls. The call rests on the fitted dose curve; in most records, active means well fitted cell-killing curve with a large enough effect; inconclusive means small, poorly fitted or top-dose-only effect, or effect the other way; inactive means no such curve, though single readings can be large or run the other way.

test: Viability qHTS for spleen associated tyrosine kinase inhibitor (SYKi) naive MV4-11 cells (AID 1963823); conditions: MV4-11 AML viability, CellTiter-Glo luminescence, 72 h; series mostly up to 45 µM; viability (% of control): at the top concentration; further: nearly all actives have a fitted effect of over 40% in size
Outline: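 Cells: MV4-11, SYK inhibitor naive, 500 per well. Treatment: library compounds, 72 hr, 37 C, 5% CO2. Read-out: CellTiter-Glo luminescence after 10 min RT.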
Potency means the concentration at half of the fitted maximal effect.

| SMILES | viability (% of control) | Potency |
| --- | --- | --- |
| CC(=O)c1ccc(O[C@@H]2OC[C@@H](O)[C@H](O)[C@H]2O[C@]2(CO)O[C@H](CO)[C@@H](O)[C@@H]2O)c(O)c1 | 90.7% [at 17.3 µM] |  |
| C=C(C)C1CCC2(C(=O)OC3OC(COC4OC(CO)C(O)C(O)C4O)C(OC4OC(C)C(O)C(O)C4O)C(O)C3O)CCC3(C(=O)O)C(CCC4C5(C)CCC(=O)C(C)(C)C5CCC43C)C12 (configuration not stated) | 84.8% [at 9.25 µM] |  |
| O=C(O)CC1(O)C(=O)Nc2ccccc21 (configuration not stated) |  | 9.43 µM (active) |
| CC(=O)/C=C/[C@H]1[C@](C)(O)[C@@H](O)[C@H](O)C2C(C)(C)CCC[C@@]21C (some centres not stated) | 71.6% |  |
| O=S(=O)(NCc1cccc2ccccc12)c1cc(Cl)c(Oc2cccc(N3CCNCC3)c2)s1 |  | 2.59 µM (active) |
| CC(C)(O)C1CC=C(C(=O)OC[C@H]2O[C@@H](OC(=O)C3=CCC(C(C)(C)O)CC3)[C@H](O)[C@@H](O)[C@@H]2O)CC1 (some centres not stated) | 93.6% [at 17.3 µM] |  |
| O=C(O)CCc1cccc(O[C@@H]2O[C@H](CO)[C@@H](O)[C@H](O)[C@H]2O)c1O | 86.4% |  |
| Oc1cccc(-c2nc(N3CCOCC3)c3sccc3n2)c1 |  | 0.82 µM (active) |
| CC(CC(C)O[C@@H]1O[C@H](CO)[C@@H](O)[C@H](O)[C@H]1O)OC(=O)/C=C/c1ccc(O)cc1 (some centres not stated) | 86.9% [at 17.3 µM] |  |
| Nc1nonc1-c1nc2cnccc2n1C1CCCCC1 |  | 0.517 µM (active) |
| CCCCCOc1ccc(-c2cc(-c3ccc(C(=O)N[C@H]4C[C@@H](O)[C@@H](O)NC(=O)C5[C@@H](O)[C@@H](C)CN5C(=O)C([C@H](O)CC(N)=O)NC(=O)C([C@H](O)[C@@H](O)c5ccc(O)c(OS(=O)(=O)O)c5)NC(=O)C5C[C@@H](O)CN5C(=O)C([C@@H](C)O)NC4=O)cc3)no2)cc1 (some centres not stated) | 29.1% [at 17.3 µM] |  |
| CC(C)Oc1ccc(C(=O)NC(CNC(=O)CN(C)C)Cc2ccc(-c3cn4cccc(C(C)O)c4n3)cc2)cc1Cl (configuration not stated) |  | 0.13 µM (active) |

test: Viability qHTS for spleen associated tyrosine kinase inhibitor (SYKi) drug resistant MV4-11 cells (AID 1963824); conditions: SYKi-resistant MV4-11 viability, CellTiter-Glo, 72 h; series mostly up to 45 µM; viability, % of control: at the top concentration; further: nearly all actives have a fitted effect of over 35% in size
Outline: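 SYK inhibitor-resistant MV4-11 AML cells, 500 per well, added to predispensed compounds and incubated 72 hr at 37 C, 5% CO2. Viability measured by CellTiter-Glo luminescence after 10 min at room temperature.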

| SMILES | Potency | viability, % of control |
| --- | --- | --- |
| C/C(=N\N=C(N)N)c1cc(NC(=O)CCCCCCCCC(=O)Nc2cc(/C(C)=N/N=C(N)N)cc(/C(C)=N/N=C(N)N)c2)cc(/C(C)=N/N=C(N)N)c1 | 9.2 µM (active) |  |
| CC/C=C/C=C/C1(C)OC(CC(CO)OC)=CC1=O (configuration not stated) | 23.1 µM (active) |  |
| C/C=C/C1=CC2=C(CO1)C(=O)C(C)(OC(=O)c1c(C)cc(O)cc1OC)C(O)C2 (configuration not stated) | 5.08 µM (active) |  |
| CC1=CC(=O)C2(OC3OC(C)C(O)C(OC(=O)/C=C/c4ccccc4)C3O)C=COC(OC3OC(CO)C(O)C(O)C3O)C12 (configuration not stated) |  | 88% [at 17.3 µM] |
| C/C=C(\C)C(=O)OCC1OC(OC2OC(COC(=O)/C(C)=C/C)C(OC3OC(CO)C(OC(=O)/C(C)=C/C)C(OC(=O)/C(C)=C/C)C3O)C(O)C2O)C(O)C(O)C1OC1OC(CO)C(OC(=O)/C(C)=C/C)C(OC(=O)/C(C)=C/C)C1O (configuration not stated) |  | 58.7% [at 9.25 µM] |
| CCC1C(=O)N(C)c2cnc(Nc3ccc(C(=O)NC4CCC(N5CCN(CC6CC6)CC5)CC4)cc3OC)nc2N1C(C)C (configuration not stated) | 0.0116 µM (active) |  |
| C=C1CC23CC1(O)CCC2C1=CC2OC(=O)C(C)(C2O)C1C3C(=O)O (configuration not stated) |  | 98.5% |
| C[C@@H]1O[C@@H](O[C@H]2[C@H](O)[C@@H](O)[C@H](OC3CCC4(C)C5CCC(C)(C(CO)OC6OC(CO)C(O)C(O)C6O)CC5=CCC4C3(C)C)O[C@@H]2CO)[C@H](O)[C@H](O)[C@H]1O (some centres not stated) |  | 71.1% [at 17.3 µM] |
| CS(=O)(=O)c1ccc([C@@H](CC2CCCC2)C(=O)Nc2nccs2)cc1 | 7.42 µM (active) |  |
| C[C@@H]1C(=O)O[C@H](C)[C@H]1C[C@@H](O)[C@](C)(O)[C@H]1CC[C@@]2(O)C3=CC(=O)[C@@H]4C[C@@H](O)[C@@H](O)C[C@]4(C)C3CC[C@]12C (some centres not stated) |  | 98.8% [at 17.3 µM] |
| CCn1c(=O)c(-c2ccc(-c3cncc(C)n3)cc2Cl)cc2cnc(NCCC3CCN(C)CC3)nc21 | 2.09 µM (active) |  |
| C[C@@H]1O[C@@H](O[C@H]2[C@H](O[C@H]3[C@H](O[C@H]4CC[C@@]5(C=O)C(CC[C@]6(C)C5CC=C5C7CC(C)(C)C[C@@H](O)[C@]7(C)CC[C@]56C)C4(C)C)O[C@H](C(=O)O)[C@@H](O)[C@@H]3O)OC[C@@H](O)[C@@H]2O)[C@H](O)[C@H](O)[C@H]1O (some centres not stated) |  | 103% [at 9.25 µM] |
| C/C=C1/[C@H](O[C@@H]2O[C@H](CO)[C@@H](O)[C@H](O)[C@H]2O)OC=C(C(=O)OC)[C@H]1CC(=O)OCCc1ccc(O)c(O)c1 |  | 83.5% [at 17.3 µM] |
| CC1(CO)CCCC2(C)C1C(OC(=O)c1ccccc1)CC1C(=O)OCC12O (configuration not stated) |  | 80.2% |
| COc1cc(/C=C/CO)cc(OC)c1O[C@@H]1O[C@H](CO[C@@H]2O[C@H](CO)[C@@H](O)[C@H](O)[C@H]2O)[C@@H](O)[C@H](O)[C@H]1O |  | 115% [at 17.3 µM] |
| CN(CCCN1c2ccccc2CCc2ccccc21)CC(=O)c1ccc(Cl)cc1 | 13.3 µM (active) |  |
| Fc1ccc(-c2nc(C3CCNCC3)sc2-c2ccnc(NC3CC3)n2)cc1 | 11.6 µM (active) |  |
| Cc1ccc2c(c1)C=Cc1cc(C)ccc1C2c1cn(Cc2ccc(C(=O)Nc3nn[nH]n3)o2)c(=O)[nH]c1=S |  | 94.4% |
| CC1=CC(=O)CC(C)(C)[C@@]1(O)/C=C/C(C)O[C@@H]1O[C@H](CO)[C@@H](O)[C@H](O)[C@H]1O (some centres not stated) |  | 109% [at 17.3 µM] |
| C[C@]1(OC(=O)/C=C/c2ccccc2)C[C@@H](O)[C@]2(O)C=CO[C@@H](O[C@@H]3O[C@H](CO)[C@@H](O)[C@H](O)[C@H]3O)[C@@H]21 |  | 99.9% [at 17.3 µM] |

| SMILES | Potency | viability, % of control |
| --- | --- | --- |
| CC1=CC(=O)C(C(C)C)=C/C1=N/OC(=O)c1ccccc1C | 4.61 µM (active) |  |
| C[C@@]1(C(=O)O)CCC[C@@]2(C)C3=CC[C@H]4C[C@@]3(CC[C@H]12)CC4(O)CO (some centres not stated) |  | 71.8% |
| O=C(CCCCC1CCCCC1)N1CCC(c2cnc[nH]2)CC1 | 8.2 µM (active) |  |
| CC1CCC2(C=O)C(CO)=CCCC2C1(C)CC(=O)O (configuration not stated) |  | 82.6% |
| CC(C)(O)C1CC=C(C(=O)OC[C@H]2O[C@@H](Oc3cc(C(=O)O)cc(O)c3O)[C@H](O)[C@@H](O)[C@@H]2O)CC1 (some centres not stated) |  | 84.7% [at 17.3 µM] |
| C=C1C(O)CC2C(C(=O)O)=COC(OC3OC(CO)C(O)C(O)C3OC(=O)/C=C\c3ccc(O)cc3)C12 (configuration not stated) |  | 91.8% [at 17.3 µM] |
| C=C1C(=O)OC[C@H]2C(C(=O)O)=CC3CC(C)(C)C[C@@]132 (some centres not stated) | 14.6 µM (active) |  |
| CCc1c(CC(N)=O)c2cc(OCCCP(=O)(O)O)ccc2n1Cc1ccccc1 |  | 101% |
| CC(=O)c1ccc(O[C@@H]2OC[C@@H](O)[C@H](O)[C@H]2O[C@]2(CO)O[C@H](CO)[C@@H](O)[C@@H]2O)c(O)c1 |  | 112% [at 17.3 µM] |
| C=C(C)C1CCC2(C(=O)OC3OC(COC4OC(CO)C(O)C(O)C4O)C(OC4OC(C)C(O)C(O)C4O)C(O)C3O)CCC3(C(=O)O)C(CCC4C5(C)CCC(=O)C(C)(C)C5CCC43C)C12 (configuration not stated) |  | 91.7% [at 9.25 µM] |
| O=C(O)CC1(O)C(=O)Nc2ccccc21 (configuration not stated) |  | 81.2% [at 91.9 µM] |
| CC(=O)/C=C/[C@H]1[C@](C)(O)[C@@H](O)[C@H](O)C2C(C)(C)CCC[C@@]21C (some centres not stated) |  | 88.4% |
| O=S(=O)(NCc1cccc2ccccc12)c1cc(Cl)c(Oc2cccc(N3CCNCC3)c2)s1 | 4.61 µM (active) |  |
| CC(C)(O)C1CC=C(C(=O)OC[C@H]2O[C@@H](OC(=O)C3=CCC(C(C)(C)O)CC3)[C@H](O)[C@@H](O)[C@@H]2O)CC1 (some centres not stated) |  | 87.7% [at 17.3 µM] |
| O=C(O)CCc1cccc(O[C@@H]2O[C@H](CO)[C@@H](O)[C@H](O)[C@H]2O)c1O |  | 101% |
| Oc1cccc(-c2nc(N3CCOCC3)c3sccc3n2)c1 | 2.06 µM (active) |  |
| CC(CC(C)O[C@@H]1O[C@H](CO)[C@@H](O)[C@H](O)[C@H]1O)OC(=O)/C=C/c1ccc(O)cc1 (some centres not stated) |  | 87.1% [at 17.3 µM] |
| Nc1nonc1-c1nc2cnccc2n1C1CCCCC1 | 0.731 µM (active) |  |
| CCCCCOc1ccc(-c2cc(-c3ccc(C(=O)N[C@H]4C[C@@H](O)[C@@H](O)NC(=O)C5[C@@H](O)[C@@H](C)CN5C(=O)C([C@H](O)CC(N)=O)NC(=O)C([C@H](O)[C@@H](O)c5ccc(O)c(OS(=O)(=O)O)c5)NC(=O)C5C[C@@H](O)CN5C(=O)C([C@@H](C)O)NC4=O)cc3)no2)cc1 (some centres not stated) |  | 82.9% [at 17.3 µM] |
| CC(C)Oc1ccc(C(=O)NC(CNC(=O)CN(C)C)Cc2ccc(-c3cn4cccc(C(C)O)c4n3)cc2)cc1Cl (configuration not stated) | 0.082 µM (active) |  |
